Inconclusive results are not listed. The source made the active and inactive calls. Unless noted, calls come from the whole dose curve; as a rule, active = well fitted curve in the direction sought with a large enough effect in the repeat runs; inconclusive = weak or mixed curves; inactive = no such curve, though single readings can be large; an effect the other way counts as inactive or inconclusive.
Legend:
[1] = qHTS assay to identify small molecule antagonists of the sonic hedgehog signaling (Shh) pathway (AID 1259369; calls by dose curve; note: nearly all actives have a fitted effect of over 45% in size)
In short: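 Luminescence readout: firefly Luc under Gli1 response element in 3T3Gli1-Luc cells (NIH/3T3 clone). Antagonist mode, stimulation by conditioned medium; compound exposure 24hr at 37 C, 5% CO2.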

[2] = target: Estrogen receptor beta (Homo sapiens) (UniProt Q92731); assay: qHTS assay to identify small molecule agonists of the estrogen receptor beta (ER-beta) signaling pathway (AID 1259377; active = well fitted activation curve with a large enough effect in the signal ratio in the repeat runs, not every such curve was filed as active; the % refers to the signal ratio)
In short: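 Read-out: beta-lactamase FRET fluorescence. Cell line: ER-beta-UAS-bla HEK293T in 2% charcoal-stripped FBS. Exposure: 16 hr at 37C. Substrate step: 2 h at room temperature.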

[3] = target: Estrogen receptor beta (Homo sapiens) (UniProt Q92731); assay: qHTS assay to identify small molecule antagonists of the estrogen receptor beta (ER-beta) signaling pathway (AID 1259378; active = well fitted inhibition curve with a large enough effect in the signal ratio in the repeat runs, not every such curve was filed as active; the % refers to the signal ratio)
In short: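 ER-beta-UAS-bla HEK293T (GripTite) cells in 2% charcoal-stripped FBS medium were preincubated 6 hr at 37C, dosed with compound, then stimulated with 1 nM E2 (final) for 16 hr; beta-lactamase reporter read by B/G FRET fluorescence after 2 hr substrate loading.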

[4] = qHTS assay to identify small molecule agonists of the androgen receptor (AR) signaling pathway in the presence of an antagonist - cell viability counter screen (AID 1259379);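 note: MDA-kb2 human breast cancer cells carrying an MMTV luciferase reporter; series mostly up to about 92 µM; nearly all actives have a fitted effect of over 25% in size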
In short: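 Viability counter screen: CellTiter-Fluor fluorescence, measured in the same wells as the luciferase read-out. MDA-kb2 cells, 3,000/well, with nilutamide at 3.0uM final and compounds at 15 concentrations, 16 hr at 37C, 0% CO2.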

[5] = qHTS assay to identify small molecule agonists of the estrogen receptor beta (ER-beta) signaling pathway - cell viability counter screen (AID 1259380); note: nearly all actives have a fitted effect of over 30% in size
In short: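 Luminescence read-out (CellTiter-Glo, 30 min, room temp) taken in the same wells as the beta-lactamase reporter assay; ER-beta-UAS-bla HEK293T cells exposed to DMSO-dissolved compounds for 16 hr at 37C in 2% charcoal-stripped FBS medium.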

[6] = target: Androgen receptor (Homo sapiens) (UniProt P10275); assay: qHTS assay to identify small molecule agonists of the androgen receptor (AR) signaling pathway in the presence of an antagonist (AID 1259381; calls by dose curve; note: nearly all actives have a fitted effect of over 15% in size)
In short: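 Luciferase read-out (ONE-Glo, 30min room temperature) in MDA-kb2 MMTV-reporter cells; agonist mode run in presence of AR antagonist nilutamide, 3.0uM final. Compounds tested as 15-point series, 16hr exposure at 37C, 0% CO2.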

[7] = qHTS assay to identify small molecule antagonists of the estrogen receptor beta (ER-beta) signaling pathway - cell viability counter screen (AID 1259382); note: series mostly up to about 92 µM; nearly all actives have a fitted effect of over 55% in size
In short: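 Luminescent ATP read-out (CellTiter-Glo, 30 min, RT) taken in the same wells as the bla reporter assay. HEK293T ER-beta-UAS-bla cells in 2% charcoal-stripped FBS were exposed to compounds with 1nM E2 for 16 hr at 37C.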

[8] = target: Estrogen receptor (Homo sapiens) (UniProt P03372); assay: qHTS assay to identify small molecule agonists of the estrogen receptor alpha (ER-alpha) signaling pathway in the presence of an antagonist (AID 1259383; calls by dose curve; note: top concentration of the series differs between compounds; nearly all actives have a fitted effect of over 15% in size)
In short: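 Luciferase luminescence (ONE-Glo, 30min at room temperature) measured in VM7Luc4E2 cells after 22hr compound exposure at 15 concentrations, with 10.0nM ICI-182,780 final present; cells express endogenous ER-alpha and carry four EREs upstream of luciferase.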

[9] = qHTS assay to identify small molecule agonists or antagonists of the thyroid stimulating hormone receptor (TSHR) signaling pathway - wild type cell line counter screen (AID 1259384; calls by dose curve)
In short: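 Wild-type HEK293 cells were plated 18 h at 37 C/5% CO2, pin-dosed with compound plus Ro20-1724 medium, held 30 min at room temperature, then given cAMP-d2 and anti-cAMP-cryptate; fluorescence was read after 1 h. Fifteen concentrations, triplicate.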

[10] = target: Thyrotropin receptor (Homo sapiens) (UniProt P16473); assay: qHTS assay to identify small molecule antagonists of the thyroid stimulating hormone receptor (TSHR) signaling pathway (AID 1259385; calls by dose curve; note: nearly all actives have a fitted effect of over 20% in size)
In short: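 TSHR-HEK293 cells were plated and held 18 h at 37C/5% CO2, then given compound plus Ro20-1724 and stimulated with TSH at 1.5 ng/mL final. After 30 min at room temperature, cAMP was detected with cAMP-d2/anti-cAMP-cryptate (1 h) by fluorescence.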

[11] = qHTS assay to identify small molecule agonists of the estrogen receptor alpha (ER-alpha) signaling pathway in the presence of an antagonist - cell viability counter screen (AID 1259386);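 note: series mostly up to about 92 µM; cells exposed to compounds for 22 h at 37 °C before the viability read; nearly all actives have a fitted effect of over 30% in size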
In short: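 Read-out: CellTiter-Fluor fluorescence after 1hr reagent incubation, measured in the same wells as the luciferase readout. VM7Luc4E2 cells were exposed to 15 compound concentrations with 10.0nM ICI-182,780 for 22hr at 37C.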

[12] = target: Progesterone receptor (Homo sapiens) (UniProt P06401); assay: qHTS assay to identify small molecule agonists of the progesterone receptor (PR) signaling pathway (AID 1346784; calls by dose curve; note: nearly all actives have a fitted effect of over 30% in size)
In short: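 Compounds were tested for PR agonism in HEK 293T cells bearing a beta-lactamase gene under UAS control. Treatment lasted 16 hr at 37C; signal came from fluorescence of a FRET substrate.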

[13] = target: Progesterone receptor (Homo sapiens) (UniProt P06401); assay: qHTS assay to identify small molecule antagonists of the progesterone receptor (PR) signaling pathway (AID 1346795; active = well fitted inhibition curve with a large enough effect in the signal ratio in the repeat runs, not every such curve was filed as active; the % refers to the signal ratio)
In short: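 In HEK293T cells bearing the PR-UAS-bla reporter, compound effects on promegestone-driven (1 nM) beta-lactamase expression are assessed after 16 hr using a fluorescent FRET substrate incubated 2 hr at room temperature.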

[14] = qHTS assay to identify small molecule antagonists of the progesterone receptor (PR) signaling pathway - cell viability counter screen (AID 1346798); note: series mostly up to about 92 µM; nearly all actives have a fitted effect of over 50% in size
In short: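 Following a 4 hr attachment, PR-UAS-bla HEK293T cells in charcoal-stripped FBS medium were exposed to compounds with R5020 for 16 hr; CellTiter-Glo was added and luminescence read after 30 min at room temperature.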

[15] = qHTS assay to identify small molecule agonists of the progesterone receptor (PR) signaling pathway - cell viability counter screen (AID 1346799; calls by dose curve; note: nearly all actives have a fitted effect of over 45% in size)
In short: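 Here, 3,000 PR-UAS-bla HEK293T cells per well were treated with compounds for 16 hr after a 6 hr preincubation at 37C and 5% CO2; cell viability is the CellTiter-Glo luminescence signal.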

[16] = qHTS assay to identify small molecule antagonists of the TGF-beta/Smad signaling pathway - cell viability counter screen (AID 1346824); note: nearly all actives have a fitted effect of over 50% in size
In short: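 SBE-bla HEK 293T cells were plated overnight at 37 C, then given compounds in DMSO plus TGF-beta1 (added as 0.25 ng/mL solution) for 5 hr. After the bla read, CellTiter-Glo was added to the same wells and luminescence read after 30 min at room temperature.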

[17] = qHTS assay to identify small molecule agonists of the TGF-beta/Smad signaling pathway - cell viability counter screen (AID 1346829); note: top concentration of the series differs between compounds; nearly all actives have a fitted effect of over 45% in size
In short: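 HEK 293T SBE-bla line, 5 hr compound exposure at 37 C, multiplexed CellTiter-Glo viability read by luminescence.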

[18] = qHTS assay to identify small molecule agonists of the TGF-beta/Smad signaling pathway (AID 1346859; active = well fitted activation curve with a large enough effect in the signal ratio in the repeat runs, not every such curve was filed as active; the % refers to the signal ratio; note: series mostly up to about 77 µM)
In short: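 Each well held 4,000 SBE-bla HEK 293T cells incubated overnight before compound addition; 5 hr later the cleavable FRET substrate went on for 2 hr at room temperature, and fluorescence was read at two emissions.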

[19] = target: Thyrotropin-releasing hormone receptor (Homo sapiens) (UniProt P34981); assay: qHTS assay to identify small molecule antagonists of the thyrotropin-releasing hormone receptor (TRHR) signaling pathway (AID 1346877; active = well fitted inhibition curve with a large enough effect in the repeat runs, not every such curve was filed as active; note: series mostly up to about 51 µM)
In short: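 HEK293/TRHR cells, 18 h, 37 °C; Ca2+ dye 2 h; cpd 5 min RT; TRH 1 nM final; fluorescence read 3 min, 1 s intervals; 15 concs, triplicate.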

[20] = target: Thyrotropin-releasing hormone receptor (Homo sapiens) (UniProt P34981); assay: qHTS assay to identify small molecule agonists of the thyrotropin-releasing hormone receptor (TRHR) signaling pathway (AID 1346891; calls by dose curve; note: series mostly up to about 58 µM)
In short: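 Screening of agonists relied on calcium signalling in HEK293 cells expressing human TRHR: dye loading 2 h at 37 °C preceded compound addition and a 3-min fluorescence time course.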

Measured: Potency

Chain of Thyrotropin receptor (Homo sapiens) (P16473 whole entry, looked up): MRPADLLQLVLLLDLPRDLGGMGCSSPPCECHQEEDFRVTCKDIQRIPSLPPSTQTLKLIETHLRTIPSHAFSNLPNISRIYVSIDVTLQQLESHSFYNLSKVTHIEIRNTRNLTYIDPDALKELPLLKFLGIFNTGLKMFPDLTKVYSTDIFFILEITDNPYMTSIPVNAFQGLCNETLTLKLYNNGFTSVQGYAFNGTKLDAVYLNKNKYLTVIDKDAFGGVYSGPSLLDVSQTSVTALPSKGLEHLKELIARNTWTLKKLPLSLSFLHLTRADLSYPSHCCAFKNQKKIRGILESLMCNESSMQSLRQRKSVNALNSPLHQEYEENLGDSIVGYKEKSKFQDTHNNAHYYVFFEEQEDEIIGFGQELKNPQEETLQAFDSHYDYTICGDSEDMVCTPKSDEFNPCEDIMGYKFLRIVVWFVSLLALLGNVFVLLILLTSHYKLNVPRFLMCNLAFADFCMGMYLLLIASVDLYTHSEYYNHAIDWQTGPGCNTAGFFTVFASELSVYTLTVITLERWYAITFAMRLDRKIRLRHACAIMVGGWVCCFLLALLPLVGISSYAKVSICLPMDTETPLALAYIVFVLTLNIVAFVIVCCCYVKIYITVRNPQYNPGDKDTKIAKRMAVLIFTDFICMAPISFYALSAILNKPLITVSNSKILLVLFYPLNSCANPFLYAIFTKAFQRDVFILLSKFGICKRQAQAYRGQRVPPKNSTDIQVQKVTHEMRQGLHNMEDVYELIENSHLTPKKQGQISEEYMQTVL
Chain of Estrogen receptor beta (Homo sapiens) (Q92731 whole entry, looked up): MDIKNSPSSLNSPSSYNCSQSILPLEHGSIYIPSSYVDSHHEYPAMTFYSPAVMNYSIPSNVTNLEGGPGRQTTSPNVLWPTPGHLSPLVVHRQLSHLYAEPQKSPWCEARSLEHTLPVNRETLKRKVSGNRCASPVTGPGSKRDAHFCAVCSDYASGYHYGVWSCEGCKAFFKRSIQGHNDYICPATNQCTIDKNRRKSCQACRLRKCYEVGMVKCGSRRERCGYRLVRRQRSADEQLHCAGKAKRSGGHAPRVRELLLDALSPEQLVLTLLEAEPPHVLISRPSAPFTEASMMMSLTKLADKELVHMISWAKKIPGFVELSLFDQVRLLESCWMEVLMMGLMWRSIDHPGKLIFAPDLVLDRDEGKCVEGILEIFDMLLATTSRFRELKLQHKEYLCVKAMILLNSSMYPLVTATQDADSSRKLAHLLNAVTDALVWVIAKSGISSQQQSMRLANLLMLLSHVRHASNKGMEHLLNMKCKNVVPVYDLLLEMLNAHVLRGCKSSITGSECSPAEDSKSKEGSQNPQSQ
Chain of Thyrotropin-releasing hormone receptor (Homo sapiens) (P34981 whole entry, looked up): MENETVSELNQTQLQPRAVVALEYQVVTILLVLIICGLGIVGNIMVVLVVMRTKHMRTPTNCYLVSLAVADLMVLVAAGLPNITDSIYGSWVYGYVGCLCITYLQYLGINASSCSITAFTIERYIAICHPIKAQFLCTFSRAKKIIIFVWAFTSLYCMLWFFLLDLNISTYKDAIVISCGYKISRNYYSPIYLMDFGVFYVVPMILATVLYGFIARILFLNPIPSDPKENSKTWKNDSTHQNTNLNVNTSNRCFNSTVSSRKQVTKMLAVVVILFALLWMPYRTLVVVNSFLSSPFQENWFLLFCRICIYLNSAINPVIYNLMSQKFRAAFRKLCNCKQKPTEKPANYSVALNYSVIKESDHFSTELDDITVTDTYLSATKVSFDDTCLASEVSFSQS
Chain of Progesterone receptor (Homo sapiens) (P06401 whole entry, looked up): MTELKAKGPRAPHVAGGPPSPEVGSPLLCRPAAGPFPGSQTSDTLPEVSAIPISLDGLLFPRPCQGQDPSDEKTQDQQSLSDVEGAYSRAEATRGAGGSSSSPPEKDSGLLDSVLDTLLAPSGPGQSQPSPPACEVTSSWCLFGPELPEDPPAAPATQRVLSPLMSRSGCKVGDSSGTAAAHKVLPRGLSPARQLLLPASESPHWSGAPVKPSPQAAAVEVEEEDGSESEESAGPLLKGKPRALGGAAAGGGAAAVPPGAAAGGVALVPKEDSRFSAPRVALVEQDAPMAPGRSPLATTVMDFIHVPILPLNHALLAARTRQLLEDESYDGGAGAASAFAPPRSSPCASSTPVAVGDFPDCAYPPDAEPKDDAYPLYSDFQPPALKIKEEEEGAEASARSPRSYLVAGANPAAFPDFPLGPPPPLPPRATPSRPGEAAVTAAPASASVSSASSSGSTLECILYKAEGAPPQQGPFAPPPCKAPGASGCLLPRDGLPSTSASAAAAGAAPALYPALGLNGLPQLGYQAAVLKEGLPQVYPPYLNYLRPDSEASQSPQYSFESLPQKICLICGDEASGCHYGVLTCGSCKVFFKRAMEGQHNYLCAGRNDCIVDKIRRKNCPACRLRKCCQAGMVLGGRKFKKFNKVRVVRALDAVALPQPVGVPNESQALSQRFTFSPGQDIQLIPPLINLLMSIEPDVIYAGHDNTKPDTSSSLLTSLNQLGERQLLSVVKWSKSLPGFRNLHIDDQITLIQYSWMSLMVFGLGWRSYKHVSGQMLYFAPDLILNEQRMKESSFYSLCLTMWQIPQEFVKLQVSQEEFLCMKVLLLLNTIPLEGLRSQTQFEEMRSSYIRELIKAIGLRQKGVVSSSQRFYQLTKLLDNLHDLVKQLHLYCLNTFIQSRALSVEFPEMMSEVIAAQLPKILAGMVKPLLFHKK
Chain of Androgen receptor (Homo sapiens) (P10275 whole entry, looked up): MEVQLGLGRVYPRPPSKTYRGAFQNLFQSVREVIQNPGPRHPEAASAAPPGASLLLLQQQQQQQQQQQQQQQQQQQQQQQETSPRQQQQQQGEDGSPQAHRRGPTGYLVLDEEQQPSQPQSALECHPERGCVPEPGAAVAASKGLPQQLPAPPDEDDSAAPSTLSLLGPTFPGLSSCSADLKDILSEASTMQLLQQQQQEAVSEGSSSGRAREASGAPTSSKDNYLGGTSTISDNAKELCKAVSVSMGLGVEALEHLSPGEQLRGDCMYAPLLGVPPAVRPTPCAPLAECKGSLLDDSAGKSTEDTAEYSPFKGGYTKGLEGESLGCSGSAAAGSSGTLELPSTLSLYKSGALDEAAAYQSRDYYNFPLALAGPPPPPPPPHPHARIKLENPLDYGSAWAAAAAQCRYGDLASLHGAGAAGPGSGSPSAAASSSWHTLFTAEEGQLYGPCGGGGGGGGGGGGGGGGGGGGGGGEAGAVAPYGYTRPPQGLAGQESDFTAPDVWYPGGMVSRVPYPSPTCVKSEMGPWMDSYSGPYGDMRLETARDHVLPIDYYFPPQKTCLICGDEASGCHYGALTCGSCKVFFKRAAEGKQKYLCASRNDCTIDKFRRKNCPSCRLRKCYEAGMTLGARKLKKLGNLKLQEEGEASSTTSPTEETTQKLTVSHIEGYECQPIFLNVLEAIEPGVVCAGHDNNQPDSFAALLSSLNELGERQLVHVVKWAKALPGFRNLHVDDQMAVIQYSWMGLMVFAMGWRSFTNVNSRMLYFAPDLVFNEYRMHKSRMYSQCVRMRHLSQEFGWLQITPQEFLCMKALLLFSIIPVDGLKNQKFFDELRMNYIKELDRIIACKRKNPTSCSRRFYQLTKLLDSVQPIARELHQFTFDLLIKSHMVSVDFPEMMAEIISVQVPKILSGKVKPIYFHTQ
Chain of Estrogen receptor (Homo sapiens) (P03372 whole entry, looked up): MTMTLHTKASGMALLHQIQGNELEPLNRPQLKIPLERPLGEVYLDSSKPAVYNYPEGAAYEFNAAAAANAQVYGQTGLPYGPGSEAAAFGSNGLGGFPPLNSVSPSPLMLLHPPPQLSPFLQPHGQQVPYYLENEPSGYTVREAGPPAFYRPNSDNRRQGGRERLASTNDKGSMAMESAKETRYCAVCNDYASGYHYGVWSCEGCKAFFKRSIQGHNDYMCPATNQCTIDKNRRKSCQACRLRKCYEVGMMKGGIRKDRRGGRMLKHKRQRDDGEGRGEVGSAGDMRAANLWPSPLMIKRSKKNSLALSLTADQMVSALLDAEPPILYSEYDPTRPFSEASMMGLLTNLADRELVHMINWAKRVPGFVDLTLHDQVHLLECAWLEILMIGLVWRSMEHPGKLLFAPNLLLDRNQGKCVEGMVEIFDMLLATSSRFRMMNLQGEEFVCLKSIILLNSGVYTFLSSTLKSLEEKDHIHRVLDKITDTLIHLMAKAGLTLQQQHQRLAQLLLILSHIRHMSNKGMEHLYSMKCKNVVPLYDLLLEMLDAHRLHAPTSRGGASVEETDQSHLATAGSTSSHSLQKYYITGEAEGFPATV

O=S(=O)(O)c1ccccc1O
not listed: [19] | [20]
inactive: all other assays above

C=C[Si](OC)(OC)OC
not listed: [6] | [9] | [10]
inactive: all other assays above

O=C(CCOCCOCCOCCOCCC(=O)Nc1c(I)cc(I)c(C(=O)O)c1I)Nc1c(I)cc(I)c(C(=O)O)c1I
not listed: [9] | [19] | [20]
inactive: all other assays above

CCC(C)(C)C1CCC(OC)CC1 (stereo unspecified)
not listed: [6] | [9]
inactive: all other assays above

CCCCc1ccc2cccc(S(=O)(=O)O)c2c1
not listed: [19] | [20]
inactive: all other assays above

COc1nc(C)nc(N)n1
not listed: [6]
inactive: all other assays above

CC(C)(O)Cc1ccccc1
not listed: [6]
inactive: all other assays above

— PubChem BioAssay (Tox21)
